# Assay outcomes from PubChem.
# In the library only some 2.8% were active in any assay of this set; here they are far more common.
# IP6K1 inhibitor = blocks human inositol hexakisphosphate kinase 1; IP6K1 kinase, ADP-Glo luminescence, 2 h; active compounds read low; activity change, % (series mostly up to about 58 µM); 140,000 compounds, 0.81% hits; Q92551; in the data active means activity change below about -25%
#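 ADP-Glo luminescence measures ADP made by human IP6K1 during a 2 h RT reaction with ATP/IP6 (mix at 1.3 mM/130 uM); top library doses 57.5 and 19.1 uM final.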
# KDM5B inhibitor = blocks human KDM5B histone demethylase activity | Q9UGL1 | KDM5B demethylase, FDH-coupled NADH fluorescence (FDH is formaldehyde dehydrogenase) | Potency, µM (highest dose often 57.7 µM), most hits filed as inhibitors | 220,000 compounds, 2.6% hits; active means well fitted inhibition curve with a large enough effect; inconclusive means small, poorly fitted or top-dose-only effect; inactive means no such curve, though single readings can be large or run the other way; further: nearly all actives have a fitted effect of over 70% in size
# Target sequence (Q9UGL1 whole entry, looked up): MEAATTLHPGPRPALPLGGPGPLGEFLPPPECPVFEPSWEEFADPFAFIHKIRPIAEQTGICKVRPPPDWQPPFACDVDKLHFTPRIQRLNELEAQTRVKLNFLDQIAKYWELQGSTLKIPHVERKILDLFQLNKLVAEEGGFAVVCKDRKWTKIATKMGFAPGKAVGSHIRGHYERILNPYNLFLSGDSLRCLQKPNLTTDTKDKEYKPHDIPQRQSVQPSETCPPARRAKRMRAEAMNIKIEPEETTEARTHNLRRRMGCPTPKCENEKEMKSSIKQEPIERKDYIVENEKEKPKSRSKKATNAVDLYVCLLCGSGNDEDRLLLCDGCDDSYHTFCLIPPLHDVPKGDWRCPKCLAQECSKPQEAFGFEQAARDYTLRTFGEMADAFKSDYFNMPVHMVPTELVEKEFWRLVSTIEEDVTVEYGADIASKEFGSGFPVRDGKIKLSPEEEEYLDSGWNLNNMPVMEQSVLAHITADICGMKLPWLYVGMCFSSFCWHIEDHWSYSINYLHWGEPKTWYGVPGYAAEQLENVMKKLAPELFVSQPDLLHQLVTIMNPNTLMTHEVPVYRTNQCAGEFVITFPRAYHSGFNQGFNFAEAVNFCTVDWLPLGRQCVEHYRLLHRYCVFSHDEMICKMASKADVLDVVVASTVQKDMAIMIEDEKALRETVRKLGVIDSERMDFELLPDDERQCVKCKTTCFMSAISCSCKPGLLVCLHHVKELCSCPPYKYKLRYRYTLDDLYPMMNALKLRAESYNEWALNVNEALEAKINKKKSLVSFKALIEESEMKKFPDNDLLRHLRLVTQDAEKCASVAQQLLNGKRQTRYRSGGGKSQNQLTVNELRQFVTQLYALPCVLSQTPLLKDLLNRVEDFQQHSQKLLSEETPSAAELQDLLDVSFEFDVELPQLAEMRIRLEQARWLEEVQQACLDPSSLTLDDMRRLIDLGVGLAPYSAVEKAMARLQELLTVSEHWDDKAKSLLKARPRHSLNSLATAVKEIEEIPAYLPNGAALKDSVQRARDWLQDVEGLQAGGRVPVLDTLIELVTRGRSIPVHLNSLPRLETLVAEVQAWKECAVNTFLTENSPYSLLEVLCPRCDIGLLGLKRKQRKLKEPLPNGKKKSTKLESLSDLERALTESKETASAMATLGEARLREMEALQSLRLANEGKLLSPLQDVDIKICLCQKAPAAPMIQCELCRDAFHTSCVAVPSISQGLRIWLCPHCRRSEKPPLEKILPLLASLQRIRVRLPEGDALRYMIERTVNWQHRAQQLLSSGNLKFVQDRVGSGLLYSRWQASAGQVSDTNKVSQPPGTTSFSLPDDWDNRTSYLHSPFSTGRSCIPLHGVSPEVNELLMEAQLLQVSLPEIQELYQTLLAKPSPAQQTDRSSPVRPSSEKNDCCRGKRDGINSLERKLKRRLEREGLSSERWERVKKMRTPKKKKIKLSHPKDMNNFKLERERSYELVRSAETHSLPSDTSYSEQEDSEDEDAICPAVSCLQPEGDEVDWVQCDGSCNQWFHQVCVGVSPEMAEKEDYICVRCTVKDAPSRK
#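 KDM5BΔAP (200 nM final) in 50 mM HEPES pH 7.5, 0.01% Tween-20 was preincubated 10 min at RT with compound over a concentration range. Substrate mix (H3K4me3 12.5 µM, α-KG 25 µM, Fe²⁺, ascorbate, NAD⁺, FDH) was added, and NADH fluorescence change over 30 min gave dose-response curves.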
# Numbers stand for hits; n = inactive; u = inconclusive; x = no result given.
SMILES,IP6K1 inhibitor,KDM5B inhibitor
Cc1nc2scc(CC(=O)NCC(C)C)n2c(=O)c1-c1cc(C)n(-c2ccc(C(C)C)cc2)n1,n,28.2µM
CCCOc1c(CN2CCCNCC2)cc(Cl)cc1OC,n,n
O=C(NC1CCN(c2cc(-c3ccc(F)cc3)[nH]n2)C1)c1ccccc1Br (stereo not drawn),n,u
COc1ccc(-c2ccnc3nc(CCc4ccc(OC)c(OC)c4)nn23)cc1,n,25.1µM
Cc1ccc(Cl)c(OC(=O)c2nn(C)c(=O)c3ccccc23)c1,x,n
COC(=O)c1nc2n(n1)C(c1ccccc1F)C(C(=O)Nc1ccc(C)cc1C)=C(C)N2 (stereo not drawn),x,n
Cn1c([C@H]2CCN(Cc3cnc4ccccc4c3)C2)nc2ccccc21,n,u
Cc1ccc(-c2csc(Nc3c(C)cccc3C)n2)cc1,x,n
C[C@@H]1O[C@@H](O[C@H]2[C@H](OC(=O)C34CCC(C)(C)CC3C3=CCC5C6(C)CC(O)C(O[C@@H]7O[C@H](CO)[C@@H](O)[C@H](O)[C@H]7O)C(C)(C(=O)O)C6CCC5(C)C3(CO)CC4)O[C@H](C)[C@H](O)[C@@H]2O)[C@H](O)[C@H](O)[C@H]1O[C@@H]1OC[C@@H](O)[C@H](O)[C@H]1O (stereo partly drawn),n,x
O=C(N[C@H]1[C@H](O)[C@H](O)C[C@@H]1c1ccc(N2CCOCC2)nc1)c1nc2ccccc2s1,n,n
O=C(NCc1cccc(F)c1)C1CCN(C(=O)c2ccc(-c3cccs3)cc2)CC1,n,x
COc1cccc(NC(=O)Cc2c[nH]c3ncc(-c4ccccc4C)cc23)c1,n,u
O=C(COc1ccccc1)NCc1nnc2ccc(-c3ccc(Cl)cc3)nn12,n,u
Cc1noc(C)c1-c1cc(-c2ccc([S+](C)(=O)[O-])cc2)cn2cncc12,n,32µM
O=C(c1nc(-c2ccc(F)cc2)c2cnccn12)N1CCN(c2ncccn2)CC1,n,25µM
CN(C)CCN(C)C(=O)c1ccc2c(c1)NC(C)(CCCCc1ccccc1)CO2 (stereo not drawn),n,n
O=C1CCCN1CCCN1C(=O)[C@@H]2C[C@@H](O)CN2C2(CN(Cc3ccc(F)cc3)C2)C1=O,n,n
O=C(NC(c1ccccc1)c1ccccn1)C1CCN(CC(F)(F)F)CC1 (stereo not drawn),x,n
CCc1noc(CN(CC)C(=O)c2cc(-c3ccccc3)nn2C)n1,n,n
CCC(C)NC(=O)c1ccccc1NC(=O)c1cnc2ccccc2n1 (stereo not drawn),x,n
CCNC(=O)c1cc(-c2ccc(Cl)cc2)nc2ccccc12,x,n
CS(=O)(=O)c1ccc(OCC2(CNCc3cccnc3)C[C@@H](O)[C@@H](O)C2)cc1 (stereo partly drawn),n,n
CC(C)(C)c1cc(Oc2cc(C(C)(C)C)cc(C(C)(C)C)c2O)c(O)c(C(C)(C)C)c1,x,n
Cc1cc(-c2cc3c(cn2)CN(Cc2ccc(C(F)(F)F)cc2)CCN3)ccn1,n,u
COc1cc(-c2cnc3ccccc3c2)cc2c1OCCNC2,n,n
SMILES,IP6K1 inhibitor,KDM5B inhibitor
CC(C)COC(=O)N1C[C@@H](CO)[C@@H]2Oc3ccc(Cl)cc3[C@@H]21,n,x
COc1cc(/C=C/C(=O)OCc2ccc(C#N)cc2)cc(OC)c1OC,x,n
O=C(O)Cn1ccc2cc(OCC3CCN(C(=O)CCC(F)(F)F)CC3)cnc21,n,35µM
CC(=O)N1Cc2ccccc2OC2(CCN(C(=O)c3ccnc(N)c3)CC2)C1,n,79µM
CCc1nc2nccc(-c3ccc(OC)c(OC)c3)n2n1,n,20µM
Cc1ccc(-c2cc(-c3cccnc3)c3cncn3c2)cn1,n,35.5µM
COC(CNc1nc(-c2ccccn2)nc2c1c(C)nn2C)c1cccs1 (stereo not drawn),n,28.2µM
Cn1c(=O)n(C)c2cc(N3CCOCC3)c(NS(=O)(=O)c3ccc(Cl)cc3)cc21,n,n
O=Cc1cccn1-c1ccc(Br)cc1,x,n
CCCOc1ccc(CNC(=O)c2ccc(C)c(-n3c(C)nc4cccnc43)c2)cc1,n,u
CC(=O)Nc1ccc(NC(=O)Cn2cccc2-c2nc(-c3ccc(F)cc3)no2)cc1,n,n
CCNC(=O)CC1COCCN1C(=O)c1csc(-c2cccs2)n1 (stereo not drawn),n,22µM
CNC(=O)N1CCC(C2CCN(C(=O)CCc3ccccc3)C2)CC1 (stereo not drawn),n,n
COC[C@@H]1CN(c2cnccn2)C[C@H]1C(=O)NCCc1ccccn1,n,20µM
CCCNC(=O)c1c(C)oc2ccn(Cc3ccc(F)cc3)c(=O)c12,n,n
CCn1ccc(C(=O)NCc2cccnc2N(C)CCc2ccccn2)n1,n,28µM
CC(C)NC(=O)N1Cc2ccccc2OC2(CCN(C(=O)c3cccc4[nH]ccc34)CC2)C1,n,n
Cc1ccc(C)c(NC(=O)c2cc3c(N4CCSCC4)nc(C)cn3n2)c1,n,32µM
O=C(NCc1cc(-c2ccco2)on1)[C@H]1CNC[C@@H](C(=O)N2CCOCC2)C1,n,n
C=CCC(O)(CC=C)C(C)NC(=O)c1ccc(OC2CCN(Cc3ccccn3)CC2)cc1 (stereo not drawn),n,n
C/C(=C/C(=O)C(F)(F)F)N1CCC(C(N)=O)CC1,x,n
Cc1noc2c(-c3cccnc3)cc(-c3cccs3)nc12,n,u
CCN(CC)c1cc(CCC(=O)NCCCN2CCOCC2)ccn1,n,25µM
COc1ccc(C(=O)N2CCN(c3nnc4cccc(C)n34)CC2)cc1F,n,28µM
CS(=O)(=O)N1CCCC(C(=O)NCCc2cccnc2)CCNC(=O)CC1 (stereo not drawn),n,n
SMILES,IP6K1 inhibitor,KDM5B inhibitor
Cc1cc(CNC(=O)c2cc(-c3ccnn3C)cc3c2OCCN3C)no1,n,u
CC1CCC(c2nnc(-c3ccccc3Cl)o2)CC1 (stereo not drawn),x,n
COc1ccc(-c2[nH]nc3ncc(-c4cccnc4OC)nc23)c(C)c1,n,35µM
COc1ccccc1-c1nc2cnccn2c1NCCC(=O)Nc1ccc(C)cc1C,n,u
Cc1sc(NC(=O)c2ccc(CN(C)C)cc2)nc1-c1ccc(Br)cc1,x,n
COc1ccc(-c2cc(-c3cccc(NC(C)=O)c3)cn3cncc23)cc1,n,8.91µM
O[C@H]1[C@H](NCc2cccc(C(F)(F)F)c2)[C@@H](c2ccc(N3CCOCC3)nc2)C[C@H]1O,n,32µM
COCCNC(=O)[C@H]1C[C@H](Oc2cccnc2)CN1C(=O)Nc1cccc(F)c1,n,n
Cc1cc2c(-c3cccc(OC(C)C)c3)nc(-c3c(C)noc3C)cc2[nH]1,n,15.8µM
Cc1cc(NC(=O)c2ccccc2F)cc(-c2nc3ccccc3o2)c1O,x,n
O=C(CN1CCN(c2ncccn2)CC1)NCCc1nc(-c2cccnc2)no1,n,n
CCOC(=O)C1(Cc2ccc(F)cc2)CCCN(C(=O)c2cc3nc(C)cc(C)n3n2)C1 (stereo not drawn),n,32µM
CC(C)(C)c1ccc(C(=O)Nc2nc3c(s2)C[C@@H]2[C@](C)(CO)[C@H](O)CC[C@@]2(C)[C@@H]3CC(=O)N2CCOCC2)cc1,n,28.2µM
O=C(COc1ccccc1)N[C@H]1[C@H](O)[C@H](O)C[C@@H]1c1ccc(N2CCOCC2)nc1,n,32µM
CO[C@H]1[C@H](NC(=O)COc2ccccc2)c2ccccc2C12CCNCC2,n,n
